Assay in all cases: Euclidean distance of Cell Painting phenotypic profile (signed KS, 77 features) to DMSO centroid (dimensionless distance); 5 or 10 uM (library dependent); higher = stronger phenotypic change vs DMSO (phenoactivity)
What all share (settings): 48 h

One assay relates to 786-O. The method, boiled down:
(§1)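 Stained cells were imaged confocally at 20X with 9 fields per well, after 48 h of exposure to library compounds at 10 or 5 uM (set by library; 0.1% DMSO final). The cells were five cancer lines and a healthy fibroblast line. From the images, Harmony extracted 77 features, each expressed as a signed Kolmogorov-Smirnov statistic relative to same-plate vehicle wells. Phenoactivity is measured as Euclidean distance to the median vehicle profile, using plate-position-corrected, correlation-weighted profiles averaged across replicates at the top dose.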

For the next assay, the system named is A549. The method, boiled down: as §1
A further assay deals with DU145. The method in brief:
as §1

The next assay has as its system FB. The method in brief:
as §1

The subject of the next assay is HEPG2. The method in brief: as §1
Another assay concerns OVCAR4. The method, boiled down:
as §1

Where a name gives a salt, the structure may show the parent alone.

In the case of `C#C[C@]1(O)CC[C@H]2[C@@H]3CCC4=CC(=O)CC[C@@H]4[C@H]3C(=C)C[C@@]21CC` [Etonogestrel], the Euclidean distance in the assay on 786-O amounted to 0.851; with A549, 0.713; in the assay on DU145, 0.98; in the assay with FB, 1.21; in the assay with HEPG2, 0.628; with OVCAR4, 1.03.

For `COCC[n+]1c2c(n(Cc3cnccn3)c1C)C(=O)c1ccccc1C2=O` [YM155 (Sepantronium Bromide)], the Euclidean distance with 786-O stood at 5.76; with A549 it was 5.14; in the assay with DU145, 7.03; in the assay on FB, 5.89; in the assay on HEPG2, 3.26; in the assay on OVCAR4, 5.47.

On to `COC(=O)C1=CO[C@@H](O)[C@@H]2C(CO)=CC[C@H]12` [Genipin], for which the Euclidean distance in the assay on 786-O is 1.19; in the assay on A549 it was 1.13; in the assay with DU145 it was 0.882; in the assay on FB, 1.15; in the assay on HEPG2, 0.828; with OVCAR4 it was 1.35.

Regarding `CC1=NN(c2ccc(C)c(C)c2)C(=O)/C1=N\Nc1cccc(-c2cccc(C(=O)O)c2)c1O` [Eltrombopag], the Euclidean distance with 786-O was determined as 2.4; with A549 it was 1.81; in the assay with DU145, 3.38; in the assay on FB, 2.71; in the assay on HEPG2 it was 3.89; in the assay with OVCAR4, 2.45.

Turning to `Nc1nc(NC2CC2)c2ncn([C@H]3C=C[C@@H](CO)C3)c2n1` [Abacavir sulfate], the Euclidean distance worked out at 1.09 in the assay on 786-O; 1.86 in the assay with A549; 1.39 in the assay with DU145; 1.19 with FB; 0.688 with HEPG2; 1.74 in the assay on OVCAR4.

For the compound `CO/N=C(\C(=O)N[C@@H]1C(=O)N2C(C(=O)OCOC(=O)C(C)(C)C)=C(/C=C\c3scnc3C)CS[C@H]12)c1csc(N)n1` [Cefditoren Pivoxil], the Euclidean distance is 1.06 in the assay on 786-O; 0.732 in the assay with A549; 1.67 with DU145; 1.03 in the assay on FB; 2.12 in the assay on HEPG2; 1.5 in the assay with OVCAR4.

Regarding `Cc1cc2c(cc1S(N)(=O)=O)S(=O)(=O)CCC2` [Meticrane], the Euclidean distance amounted to 0.951 in the assay with 786-O; 0.864 with A549; 2.26 in the assay with DU145; 0.946 in the assay on FB; 1.17 with HEPG2; 0.99 with OVCAR4.

Turning to `OCc1c[nH]c2ccccc12` [Indole-3-carbinol], the Euclidean distance with 786-O was determined as 1.05; in the assay on A549 it was 1.17; in the assay on DU145, 0.838; in the assay on FB, 0.767; with HEPG2 it was 0.598; in the assay on OVCAR4, 1.05.

For `CC(C)CN(C[C@@H](OP(=O)(O)O)[C@H](Cc1ccccc1)NC(=O)O[C@H]1CCOC1)S(=O)(=O)c1ccc(N)cc1` [Fosamprenavir calcium salt], the Euclidean distance with 786-O came out at 1.44; in the assay on A549, 0.901; in the assay with DU145, 1.21; with FB, 0.737; in the assay with HEPG2 it was 0.527; with OVCAR4 it was 1.41.

Take `CN(C/C=C/C#CC(C)(C)C)Cc1cccc2ccccc12` [Terbinafine]: the Euclidean distance in the assay on 786-O was 1.56; in the assay with A549, 0.66; in the assay with DU145 it was 0.898; in the assay on FB it was 0.587; with HEPG2 it was 1.36; with OVCAR4, 1.18.

`O=C(N/N=C/c1ccc(O)c(O)c1)c1cc2ccccc2cc1O` [Dynasore]: the Euclidean distance in the assay on 786-O was 0.917; in the assay on A549, 1.21; with DU145 it was 0.791; with FB, 0.928; in the assay on HEPG2, 1.13; with OVCAR4 it was 0.791.

In the case of `O=C(O[C@H]1CN2CCC1CC2)N1CCc2ccccc2[C@@H]1c1ccccc1` [Solifenacin succinate], the Euclidean distance in the assay on 786-O is 1.31; with A549, 1.56; in the assay on DU145 it was 1.17; in the assay on FB, 2.68; in the assay with HEPG2, 2.17; with OVCAR4, 1.98.

`Cn1c(=O)c2c(ncn2CC(O)CO)n(C)c1=O` (centres undefined) [Dyphylline]: the Euclidean distance with 786-O was determined as 1.02; with A549, 0.909; in the assay with DU145, 0.59; in the assay on FB, 1.07; in the assay on HEPG2, 1.05; in the assay on OVCAR4, 1.59.

`O=C(c1ccccc1)c1ccc2n1CCC2C(=O)O` (centres undefined) [Ketorolac]: the Euclidean distance with 786-O came to 1.49; in the assay on A549 it was 1.29; in the assay with DU145, 0.701; in the assay on FB, 0.977; with HEPG2 it was 0.545; in the assay with OVCAR4, 1.06.

Consider `Cc1cc(=O)n(-c2ccccc2)n1C` [Antipyrine], for which the Euclidean distance is 1.52 in the assay on 786-O; 0.45 in the assay with A549; 1.03 in the assay with DU145; 1.42 with FB; 0.888 in the assay on HEPG2; 0.707 in the assay with OVCAR4.

For the compound `CC1(C)CC(Oc2ccc(-c3ccc(-c4cn[nH]c4)cc3O)nn2)CC(C)(C)N1` [Branaplam (LMI070)], the Euclidean distance with 786-O came out at 2.88; with A549, 2.86; with DU145 it was 4.33; with FB, 3.24; in the assay on HEPG2, 3.03; in the assay with OVCAR4, 3.09.

Take `COc1c(-c2ccc3cc(NS(C)(=O)=O)ccc3c2)cc(-n2ccc(=O)[nH]c2=O)cc1C(C)(C)C` [Dasabuvir(ABT-333)]: the Euclidean distance was 1.78 in the assay with 786-O; 1.78 in the assay on A549; 1.27 with DU145; 1.48 in the assay on FB; 1.05 in the assay on HEPG2; 1.42 in the assay with OVCAR4.

As to `C=C(CC)C(=O)c1ccc(OCC(=O)O)c(Cl)c1Cl` [Ethacrynic Acid], the Euclidean distance in the assay with 786-O was 1.19; in the assay on A549 it was 1.01; with DU145, 1.03; in the assay on FB it was 1.17; in the assay on HEPG2, 1.05; in the assay with OVCAR4, 1.14.

With `CCOc1ccc(NC(C)=O)cc1` [Phenacetin], the Euclidean distance was found to be 1.38 with 786-O; 0.916 in the assay with A549; 1.56 with DU145; 0.94 in the assay on FB; 0.469 in the assay with HEPG2; 1.83 in the assay with OVCAR4.

(Values after the supplement of paper PMC10127200.)
